# Results: PMC5540273 (PLoS ONE, 2017)
# Tested on: TYK2(JH2domain-pseudokinase)
# 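Further: kd values determined as follow-up on hits from a single-replicate KINOMEscan panel screen.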
row,Compound,Kd [nM]
1,Nc1ncnc2[nH]c(-c3ccccc3)nc12 [AH5015],96
2,Cc1csc(-c2nc(Nc3ccncc3)c3ccccc3n2)n1 [GW869640],530
3,COc1ccc2nc(-c3cccc(C)n3)nc(Nc3ccncc3)c2c1 [GSK204919],2000

# Tested on: ULK3
row,Compound,Kd [nM]
1,COc1ccc(CNC(=O)NC2CCN(c3ccnc(Nc4cc(OC)c(OC)c(OC)c4)n3)C2)cc1 (stereo not shown) [GSK1379748],550
2,COc1cc(Nc2nccc(N3CCC(NC(=O)Nc4cc(C)ccc4C)C3)n2)cc(OC)c1OC (stereo not shown) [GSK1379762],4300
3,COc1ccccc1-c1ccc2c(NC(=O)C3CC3)n[nH]c2n1 [SB-711239],> 10000

# Tested on: T1, VPS34
# T1 construct: gene PIK3C3
row,Compound,Kd [nM]
1,Cc1nnc(-c2ccc3occ(-c4ccc(S(C)=O)cc4)c3c2)[nH]1 (stereo not shown),62
2,Cc1c(Cn2ccn3c(=O)cc(N4CCOCC4)nc23)cccc1C(F)(F)F [GSK2289044],64
3,CS(=O)(=O)c1ccc(-c2c(-c3ncn[nH]3)sc(N3CCOCC3)c2C#N)cc1,110
4,O=c1cc(N2CCOCC2)nc2n(Cc3cccc(Cl)c3Cl)ccn12 [GSK2286295],2.1
5,Cc1cccc(-c2nc(-c3ccc(S(C)(=O)=O)cc3)sc2-c2ccnc(NCCc3ccccc3)c2)c1,8400

# Tested on: T2, YSK4
# T2 construct: gene MAP3K19
row,Compound,Kd [nM]
1,Nc1ncnc2[nH]c(-c3ccccc3)nc12 [AH5015],270
2,Cn1ccc2ncnc(Oc3ccc(NC(=O)Nc4ccccc4)cc3)c21,170
3,O=C(O)COc1ncnc2cc(-c3ccc4[nH]ncc4c3)sc12,20
4,NC(=O)c1nnc2ccccc2c1N,300
5,Cc1cc(-c2ccc3c(c2)CC[C@@H](N[C@@H](C)c2ccccc2)C3)cnc1N.Cl [GW412617],2400
6,O=C(Nc1n[nH]c2nc(-c3nccs3)c(Br)cc12)C1CC1 [SB-742251],210
7,Cc1ccc(NC(=O)Nc2cccc(Cl)c2)cc1-c1ccc(C(=O)Nc2ccncc2)cc1 [GSK1398468],61
8,O=C(Nc1ccccc1)Nc1cccc(Oc2ccc3nccn3n2)c1,270
